Measured values reported in article PMC7862700, “An all-to-all approach to the identification of sequence-specific readers for epigenetic DNA modifications on cytosine”.

Experiments:
Test in all cases: DAPPL (digital affinity profiling via proximity ligation, sequencing); 10 mM Tris-HCl pH 7.5, 50 mM NaCl, 1 mM DTT, 4% glycerol, room temperature, 30 min; GST-TFs on glutathione beads, 16-mer random dsDNA library, 0.1% formaldehyde crosslink after washing; high values mean tight binding
FLI1 = target: T1, FLI1 (Homo sapiens, UniProt Q01543 1-452); settings: protein: recombinant; tags: N-terminal GST; dsDNA, one strand shown
T1 sequence: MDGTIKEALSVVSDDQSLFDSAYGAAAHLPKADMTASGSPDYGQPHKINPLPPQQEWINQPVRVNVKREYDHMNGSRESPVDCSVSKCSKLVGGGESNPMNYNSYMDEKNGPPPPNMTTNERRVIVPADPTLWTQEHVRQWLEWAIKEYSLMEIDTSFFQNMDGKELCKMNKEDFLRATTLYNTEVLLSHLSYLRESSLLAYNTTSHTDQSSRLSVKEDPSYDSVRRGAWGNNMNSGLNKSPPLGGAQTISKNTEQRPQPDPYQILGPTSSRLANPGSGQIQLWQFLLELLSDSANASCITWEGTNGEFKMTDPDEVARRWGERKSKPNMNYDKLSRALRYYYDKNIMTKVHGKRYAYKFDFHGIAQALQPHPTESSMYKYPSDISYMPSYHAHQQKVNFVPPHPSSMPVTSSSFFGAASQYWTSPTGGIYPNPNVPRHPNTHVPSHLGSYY
In short: (§1)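 Pools of DNA-barcoded human transcription factors, expressed in yeast as GST fusions on glutathione beads and combined with a tag-only sample, were incubated with 200 nmole of a 16-mer random double-stranded DNA library. Incubation took 30 min at room temperature in Tris/NaCl/DTT/glycerol buffer and was followed by washing, 0.1% formaldehyde crosslinking, proximity ligation (BsaI/T4 ligase, 1 h, 37 °C), PCR amplification and sequencing on an Illumina NextSeq500. Binding signal is the ratio of a hexamer's read frequency for a factor to its frequency for the tag-only sample.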

ELK1 = target: T2, ELK1 (Homo sapiens, UniProt P19419 1-428); settings: protein: recombinant; tags: N-terminal GST; dsDNA, one strand shown
T2 sequence: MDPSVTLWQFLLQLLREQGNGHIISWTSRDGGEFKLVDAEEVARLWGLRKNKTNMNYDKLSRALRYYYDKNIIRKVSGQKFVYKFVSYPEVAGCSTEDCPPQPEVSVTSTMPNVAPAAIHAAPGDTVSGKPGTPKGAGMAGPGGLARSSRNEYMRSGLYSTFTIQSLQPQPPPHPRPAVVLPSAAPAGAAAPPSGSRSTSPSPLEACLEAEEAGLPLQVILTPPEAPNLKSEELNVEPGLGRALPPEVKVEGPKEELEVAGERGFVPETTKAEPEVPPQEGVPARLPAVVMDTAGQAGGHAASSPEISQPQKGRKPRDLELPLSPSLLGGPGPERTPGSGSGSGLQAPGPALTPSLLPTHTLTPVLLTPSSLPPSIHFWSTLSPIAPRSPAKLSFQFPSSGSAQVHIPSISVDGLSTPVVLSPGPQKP
In short: as §1

GABPA = target: T3, GABPA (Homo sapiens, UniProt Q06546 1-454); settings: protein: recombinant; tags: N-terminal GST; dsDNA, one strand shown
T3 sequence: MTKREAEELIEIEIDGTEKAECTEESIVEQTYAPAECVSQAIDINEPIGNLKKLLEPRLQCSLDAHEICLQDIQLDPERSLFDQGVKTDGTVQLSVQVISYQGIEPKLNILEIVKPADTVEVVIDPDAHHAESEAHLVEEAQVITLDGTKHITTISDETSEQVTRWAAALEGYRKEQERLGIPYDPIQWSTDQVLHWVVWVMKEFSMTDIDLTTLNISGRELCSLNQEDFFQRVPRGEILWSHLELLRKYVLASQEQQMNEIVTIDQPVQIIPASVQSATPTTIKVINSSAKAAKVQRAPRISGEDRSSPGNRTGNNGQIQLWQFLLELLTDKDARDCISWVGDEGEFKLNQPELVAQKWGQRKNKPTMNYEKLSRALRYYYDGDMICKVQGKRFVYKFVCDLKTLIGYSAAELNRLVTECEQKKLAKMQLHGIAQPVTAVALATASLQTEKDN
In short: as §1

ERG = target: T4, ERG (Homo sapiens, UniProt P11308 1-479); settings: protein: recombinant; tags: N-terminal GST; dsDNA, one strand shown
T4 sequence: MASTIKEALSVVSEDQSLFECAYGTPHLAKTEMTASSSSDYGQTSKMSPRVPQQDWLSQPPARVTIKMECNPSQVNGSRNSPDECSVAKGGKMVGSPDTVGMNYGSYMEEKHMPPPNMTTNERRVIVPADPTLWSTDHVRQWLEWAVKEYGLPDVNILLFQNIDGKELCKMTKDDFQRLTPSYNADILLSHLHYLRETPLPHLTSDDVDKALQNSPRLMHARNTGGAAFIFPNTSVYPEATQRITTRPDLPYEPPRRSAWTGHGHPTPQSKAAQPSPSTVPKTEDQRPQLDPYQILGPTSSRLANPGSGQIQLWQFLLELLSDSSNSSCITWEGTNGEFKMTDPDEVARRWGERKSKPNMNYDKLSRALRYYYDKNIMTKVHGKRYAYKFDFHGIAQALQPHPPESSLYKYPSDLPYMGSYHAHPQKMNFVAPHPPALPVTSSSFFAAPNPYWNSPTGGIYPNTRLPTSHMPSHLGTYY
In short: as §1

ELF1 = ELF1 (Homo sapiens, UniProt P32519 1-619); settings: protein: recombinant; tags: N-terminal GST; dsDNA, one strand shown
In short: as §1

EHF = target: T5, EHF (Homo sapiens, UniProt Q9NZC4 1-300); settings: protein: recombinant; tags: N-terminal GST; dsDNA, one strand shown
T5 sequence: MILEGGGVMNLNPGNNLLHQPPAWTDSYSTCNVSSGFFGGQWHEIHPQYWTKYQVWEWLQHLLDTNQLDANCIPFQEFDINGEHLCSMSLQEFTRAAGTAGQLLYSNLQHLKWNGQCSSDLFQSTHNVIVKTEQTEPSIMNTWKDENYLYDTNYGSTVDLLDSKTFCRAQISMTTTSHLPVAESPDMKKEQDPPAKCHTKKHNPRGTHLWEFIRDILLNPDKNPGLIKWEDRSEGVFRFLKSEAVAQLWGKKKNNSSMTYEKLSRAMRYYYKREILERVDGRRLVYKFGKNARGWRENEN
In short: as §1

SPI1 = SPI1 (Homo sapiens, UniProt P17947 1-270); settings: protein: recombinant; tags: N-terminal GST; dsDNA, one strand shown
In short: as §1

SPIB = SPIB (Homo sapiens, UniProt Q01892 1-262); settings: protein: recombinant; tags: N-terminal GST; dsDNA, one strand shown
In short: as §1

ELK3 = target: T6, ELK3 (Homo sapiens, UniProt P41970 1-407); settings: protein: recombinant; tags: N-terminal GST; dsDNA, one strand shown
T6 sequence: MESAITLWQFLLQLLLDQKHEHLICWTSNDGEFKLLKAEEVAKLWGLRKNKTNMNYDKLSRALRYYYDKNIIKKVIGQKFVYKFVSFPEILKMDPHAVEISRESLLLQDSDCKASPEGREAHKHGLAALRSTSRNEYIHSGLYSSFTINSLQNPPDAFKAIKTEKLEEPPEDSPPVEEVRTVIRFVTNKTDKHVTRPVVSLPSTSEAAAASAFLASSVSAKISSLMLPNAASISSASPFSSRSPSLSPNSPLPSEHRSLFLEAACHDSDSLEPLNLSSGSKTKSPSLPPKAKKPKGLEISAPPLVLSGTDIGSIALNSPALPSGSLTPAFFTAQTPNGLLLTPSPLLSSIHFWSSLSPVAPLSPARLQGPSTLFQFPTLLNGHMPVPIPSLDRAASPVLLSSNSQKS
In short: as §1

FEV = target: T7, FEV (Homo sapiens, UniProt Q99581 1-238); settings: protein: recombinant; tags: N-terminal GST; dsDNA, one strand shown
T7 sequence: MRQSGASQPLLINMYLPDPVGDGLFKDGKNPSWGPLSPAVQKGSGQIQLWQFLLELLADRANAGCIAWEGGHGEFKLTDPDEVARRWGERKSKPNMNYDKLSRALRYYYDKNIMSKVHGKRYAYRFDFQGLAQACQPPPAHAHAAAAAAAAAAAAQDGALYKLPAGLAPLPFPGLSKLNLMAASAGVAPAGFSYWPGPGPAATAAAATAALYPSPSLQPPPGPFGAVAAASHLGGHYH
In short: as §1

ETV5 = ETV5 (Homo sapiens, UniProt P41161 1-510); settings: protein: recombinant; tags: N-terminal GST; dsDNA, one strand shown
In short: as §1

HSF1 = HSF1 (Homo sapiens, UniProt Q00613 1-529); settings: protein: recombinant; tags: N-terminal GST; chain copies: 3; dsDNA, one strand shown
In short: as §1

SPIC = target: T8, SPIC (Homo sapiens, UniProt Q8N5J4 1-248); settings: protein: recombinant; tags: N-terminal GST; dsDNA, one strand shown
T8 sequence: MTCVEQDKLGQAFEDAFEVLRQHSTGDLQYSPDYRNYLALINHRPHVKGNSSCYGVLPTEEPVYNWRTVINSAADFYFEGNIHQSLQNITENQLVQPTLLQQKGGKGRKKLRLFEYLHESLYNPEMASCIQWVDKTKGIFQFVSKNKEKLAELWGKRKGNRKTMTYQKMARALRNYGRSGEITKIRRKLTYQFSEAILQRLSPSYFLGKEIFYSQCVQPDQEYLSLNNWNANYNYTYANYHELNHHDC
In short: as §1

ELF4 = ELF4 (Homo sapiens, UniProt Q99607 1-663); settings: protein: recombinant; tags: N-terminal GST; dsDNA, one strand shown
In short: as §1

ELK4 = target: T9, ELK4 (Homo sapiens, UniProt P28324-2 1-405); settings: protein: recombinant; tags: N-terminal GST; dsDNA, one strand shown
T9 sequence: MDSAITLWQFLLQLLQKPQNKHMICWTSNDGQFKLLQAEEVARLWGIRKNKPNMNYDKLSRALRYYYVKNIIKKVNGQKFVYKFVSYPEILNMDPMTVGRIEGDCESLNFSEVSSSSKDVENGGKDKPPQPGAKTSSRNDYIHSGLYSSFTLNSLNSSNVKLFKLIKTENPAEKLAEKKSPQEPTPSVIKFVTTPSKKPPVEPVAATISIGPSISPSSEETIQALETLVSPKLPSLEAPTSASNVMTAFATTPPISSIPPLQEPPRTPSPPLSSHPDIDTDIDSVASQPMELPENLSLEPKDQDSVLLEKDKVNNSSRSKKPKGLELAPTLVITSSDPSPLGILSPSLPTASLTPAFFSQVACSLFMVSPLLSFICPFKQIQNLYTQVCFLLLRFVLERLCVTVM
In short: as §1

ETV2 = target: T10, ETV2 (Homo sapiens, UniProt O00321 1-342); settings: protein: recombinant; tags: N-terminal GST; dsDNA, one strand shown
T10 sequence: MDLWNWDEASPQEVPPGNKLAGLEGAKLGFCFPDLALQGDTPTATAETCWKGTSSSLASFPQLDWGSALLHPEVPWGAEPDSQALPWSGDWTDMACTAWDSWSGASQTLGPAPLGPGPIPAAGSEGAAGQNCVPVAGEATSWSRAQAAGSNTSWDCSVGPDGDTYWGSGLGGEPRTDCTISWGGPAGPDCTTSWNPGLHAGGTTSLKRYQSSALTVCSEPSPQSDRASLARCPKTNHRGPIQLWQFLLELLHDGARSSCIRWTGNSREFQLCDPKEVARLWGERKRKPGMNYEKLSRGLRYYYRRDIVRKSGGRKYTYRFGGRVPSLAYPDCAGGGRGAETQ
In short: as §1

ELF3 = target: T11, ELF3 (Homo sapiens, UniProt P78545 1-371); settings: protein: recombinant; tags: N-terminal GST; dsDNA, one strand shown
T11 sequence: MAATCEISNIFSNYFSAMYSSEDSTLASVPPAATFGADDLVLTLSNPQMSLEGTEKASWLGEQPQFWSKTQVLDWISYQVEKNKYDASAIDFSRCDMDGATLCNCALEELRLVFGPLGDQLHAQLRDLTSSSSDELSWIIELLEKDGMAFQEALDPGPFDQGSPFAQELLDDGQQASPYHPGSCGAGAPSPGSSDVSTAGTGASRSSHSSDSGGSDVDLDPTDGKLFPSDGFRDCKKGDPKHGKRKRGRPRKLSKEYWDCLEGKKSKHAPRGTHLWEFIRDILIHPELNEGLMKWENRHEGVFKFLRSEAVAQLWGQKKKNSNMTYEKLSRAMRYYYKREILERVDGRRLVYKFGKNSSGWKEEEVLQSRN
In short: as §1

CRX = CRX (Homo sapiens, UniProt O43186 1-299); settings: protein: recombinant; tags: N-terminal GST; dsDNA, one strand shown
In short: as §1

ETV1 = ETV1 (Homo sapiens, UniProt P50549 1-477); settings: protein: recombinant; tags: N-terminal GST; dsDNA, one strand shown
In short: as §1

Chain of SPIB (Q01892 whole entry): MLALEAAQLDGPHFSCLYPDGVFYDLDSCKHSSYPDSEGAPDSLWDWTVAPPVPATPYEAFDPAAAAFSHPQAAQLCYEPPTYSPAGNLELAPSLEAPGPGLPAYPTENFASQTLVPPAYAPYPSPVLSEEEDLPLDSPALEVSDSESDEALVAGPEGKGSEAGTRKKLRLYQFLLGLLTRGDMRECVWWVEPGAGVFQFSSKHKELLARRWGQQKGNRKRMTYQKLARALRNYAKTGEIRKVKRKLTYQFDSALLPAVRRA
Chain of HSF1 (Q00613 whole entry): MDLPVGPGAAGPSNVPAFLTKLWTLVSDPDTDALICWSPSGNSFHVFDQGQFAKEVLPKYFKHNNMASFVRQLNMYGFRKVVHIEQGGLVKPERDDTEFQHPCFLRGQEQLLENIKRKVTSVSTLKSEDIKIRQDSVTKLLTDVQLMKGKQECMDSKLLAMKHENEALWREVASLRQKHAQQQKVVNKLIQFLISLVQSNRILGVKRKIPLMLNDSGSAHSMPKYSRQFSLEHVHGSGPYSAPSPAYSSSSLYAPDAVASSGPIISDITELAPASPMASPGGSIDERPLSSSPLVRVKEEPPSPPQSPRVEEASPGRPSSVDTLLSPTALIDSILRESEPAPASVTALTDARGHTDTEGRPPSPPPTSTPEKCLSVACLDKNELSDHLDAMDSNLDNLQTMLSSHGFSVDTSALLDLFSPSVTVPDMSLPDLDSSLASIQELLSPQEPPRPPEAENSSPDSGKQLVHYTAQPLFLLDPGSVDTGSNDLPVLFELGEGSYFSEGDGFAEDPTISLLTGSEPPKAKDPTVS
Chain of ELF1 (P32519 whole entry): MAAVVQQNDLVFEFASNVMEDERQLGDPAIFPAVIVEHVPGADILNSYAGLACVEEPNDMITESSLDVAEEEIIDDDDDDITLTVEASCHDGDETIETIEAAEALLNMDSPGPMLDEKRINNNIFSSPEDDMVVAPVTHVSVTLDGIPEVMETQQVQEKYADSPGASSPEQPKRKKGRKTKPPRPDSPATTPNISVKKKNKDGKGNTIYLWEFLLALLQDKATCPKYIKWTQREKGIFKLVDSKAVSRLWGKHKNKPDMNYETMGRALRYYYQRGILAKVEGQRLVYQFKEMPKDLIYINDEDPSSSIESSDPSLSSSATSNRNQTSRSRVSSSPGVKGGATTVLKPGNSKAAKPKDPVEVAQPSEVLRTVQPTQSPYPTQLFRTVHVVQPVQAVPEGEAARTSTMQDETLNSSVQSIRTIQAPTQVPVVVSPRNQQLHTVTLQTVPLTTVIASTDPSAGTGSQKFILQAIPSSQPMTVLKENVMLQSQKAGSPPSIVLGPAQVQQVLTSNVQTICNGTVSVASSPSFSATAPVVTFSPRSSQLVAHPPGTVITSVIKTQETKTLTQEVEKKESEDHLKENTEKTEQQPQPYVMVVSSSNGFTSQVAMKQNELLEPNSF
Chain of CRX (O43186 whole entry): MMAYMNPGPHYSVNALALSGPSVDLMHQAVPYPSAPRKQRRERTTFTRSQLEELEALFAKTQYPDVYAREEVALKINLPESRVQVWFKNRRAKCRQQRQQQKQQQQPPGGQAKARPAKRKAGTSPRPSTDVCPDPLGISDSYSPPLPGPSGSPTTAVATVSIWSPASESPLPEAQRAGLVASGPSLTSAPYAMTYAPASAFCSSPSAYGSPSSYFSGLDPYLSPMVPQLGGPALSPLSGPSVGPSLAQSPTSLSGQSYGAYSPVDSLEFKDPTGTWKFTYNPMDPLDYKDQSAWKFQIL
Chain of ETV5 (P41161 whole entry): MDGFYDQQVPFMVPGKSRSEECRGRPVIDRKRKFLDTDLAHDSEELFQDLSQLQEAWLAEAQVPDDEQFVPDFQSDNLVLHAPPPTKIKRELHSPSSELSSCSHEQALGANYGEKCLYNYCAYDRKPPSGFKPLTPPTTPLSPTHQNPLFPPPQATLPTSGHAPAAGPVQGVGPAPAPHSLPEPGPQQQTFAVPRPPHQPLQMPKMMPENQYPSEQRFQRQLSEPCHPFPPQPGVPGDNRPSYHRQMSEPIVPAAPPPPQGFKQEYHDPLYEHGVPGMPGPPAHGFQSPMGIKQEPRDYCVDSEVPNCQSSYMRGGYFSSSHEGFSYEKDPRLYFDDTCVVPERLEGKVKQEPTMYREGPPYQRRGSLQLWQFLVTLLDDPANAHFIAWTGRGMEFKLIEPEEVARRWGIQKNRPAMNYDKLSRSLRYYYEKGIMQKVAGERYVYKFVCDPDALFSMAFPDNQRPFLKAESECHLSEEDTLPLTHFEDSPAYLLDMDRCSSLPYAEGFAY
Chain of ETV1 (P50549 whole entry): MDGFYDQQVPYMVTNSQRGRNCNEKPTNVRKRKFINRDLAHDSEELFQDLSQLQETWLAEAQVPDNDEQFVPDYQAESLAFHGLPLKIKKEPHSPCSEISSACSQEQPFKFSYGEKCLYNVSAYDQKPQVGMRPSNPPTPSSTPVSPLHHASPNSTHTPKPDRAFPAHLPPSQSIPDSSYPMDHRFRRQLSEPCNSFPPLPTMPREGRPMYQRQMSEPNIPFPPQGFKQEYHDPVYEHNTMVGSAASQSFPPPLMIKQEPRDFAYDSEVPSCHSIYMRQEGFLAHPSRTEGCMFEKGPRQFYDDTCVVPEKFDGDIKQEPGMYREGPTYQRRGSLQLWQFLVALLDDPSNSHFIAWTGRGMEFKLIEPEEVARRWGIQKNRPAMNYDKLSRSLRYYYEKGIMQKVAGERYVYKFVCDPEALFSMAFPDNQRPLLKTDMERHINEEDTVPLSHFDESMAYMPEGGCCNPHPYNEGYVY
Chain of ELF4 (Q99607 whole entry): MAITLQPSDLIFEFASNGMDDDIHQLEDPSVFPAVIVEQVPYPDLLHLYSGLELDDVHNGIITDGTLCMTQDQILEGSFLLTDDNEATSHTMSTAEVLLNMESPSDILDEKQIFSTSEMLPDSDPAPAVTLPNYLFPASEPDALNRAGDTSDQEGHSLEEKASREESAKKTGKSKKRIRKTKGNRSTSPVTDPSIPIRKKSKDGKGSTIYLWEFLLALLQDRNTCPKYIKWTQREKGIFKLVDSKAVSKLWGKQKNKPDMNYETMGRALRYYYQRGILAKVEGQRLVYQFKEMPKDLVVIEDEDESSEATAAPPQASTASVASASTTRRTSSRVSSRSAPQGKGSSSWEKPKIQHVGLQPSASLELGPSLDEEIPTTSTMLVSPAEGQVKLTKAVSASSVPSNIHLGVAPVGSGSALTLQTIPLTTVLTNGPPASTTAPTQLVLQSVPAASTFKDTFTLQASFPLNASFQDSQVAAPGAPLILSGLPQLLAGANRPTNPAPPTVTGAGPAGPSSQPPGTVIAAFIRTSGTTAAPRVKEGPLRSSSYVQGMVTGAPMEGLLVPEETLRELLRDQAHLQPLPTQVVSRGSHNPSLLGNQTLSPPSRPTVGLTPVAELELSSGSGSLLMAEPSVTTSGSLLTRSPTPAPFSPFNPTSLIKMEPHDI

Sequence: CTTTTG
- binding signal (FLI1): 1.42 fold enrichment (6-mer frequency, TF over GST control)
- binding signal (ELK1): 1.35 fold enrichment (6-mer frequency, TF over GST control)
- binding signal (GABPA): 1.41 fold enrichment (6-mer frequency, TF over GST control)
- binding signal (ERG): 1.25 fold enrichment (6-mer frequency, TF over GST control)
- binding signal (ELF1): 1.34 fold enrichment (6-mer frequency, TF over GST control)
- binding signal (EHF): 1.32 fold enrichment (6-mer frequency, TF over GST control)
- binding signal (SPI1): 1.6 fold enrichment (6-mer frequency, TF over GST control)
- binding signal (SPIB): 1.42 fold enrichment (6-mer frequency, TF over GST control)
- binding signal (ELK3): 1.23 fold enrichment (6-mer frequency, TF over GST control)
- binding signal (FEV): 1.3 fold enrichment (6-mer frequency, TF over GST control)
- binding signal (ETV5): 1.38 fold enrichment (6-mer frequency, TF over GST control)
- binding signal (HSF1): 1.36 fold enrichment (6-mer frequency, TF over GST control)
- binding signal (SPIC): 1.36 fold enrichment (6-mer frequency, TF over GST control)
- binding signal (ELF4): 1.42 fold enrichment (6-mer frequency, TF over GST control)
- binding signal (ELK4): 1.35 fold enrichment (6-mer frequency, TF over GST control)
- binding signal (ETV2): 1.25 fold enrichment (6-mer frequency, TF over GST control)
- binding signal (ELF3): 1.39 fold enrichment (6-mer frequency, TF over GST control)
- binding signal (CRX): 1.43 fold enrichment (6-mer frequency, TF over GST control)
- binding signal (ETV1): 1.3 fold enrichment (6-mer frequency, TF over GST control)
